Screening data (PubChem)
Sfp inh: inhibitors of Bacillus subtilis Sfp phosphopantetheinyl transferase; Q9F4F7; Biochemical Sfp PPTase activity, qHTS; Potency, µM, actives largely listed as inhibitors; hit rate 3.5% among 310,000;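 further: the enzyme is Sfp with the accession as filed and its product quenches rhodamine fluorescence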
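Fluorescence-quenching assay: 15 nM Sfp-PPTase preincubated 15 min at room temperature with compound, then 5 uM rhodamine-CoA and 12.5 uM BHQ-2-labelled YbbR peptide added. Fluorescence (ex 525/em 598 nm) read at start and after 30 min; difference gives rate.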
BAZ2B block: inhibitors of human BAZ2B bromodomain; AlphaScreen BAZ2B-H3K14Ac peptide displacement; Q9UIF8; hit rate 4.4% among 360,000; Potency, µM (doses to about 114 µM), usual class: inhibitors; further: nearly all actives have a fitted effect of over 60% in size
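Multi-concentration screen (max 110 uM) measuring displacement of acetylated histone H3 peptide from BAZ2B by AlphaScreen, using 50 nM protein, 50 nM peptide and 10 ug/mL streptavidin donor plus Ni-chelate acceptor beads.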
JMJD2A Tudor inh: JMJD2A Tudor domain (human) inhibition; O75164; AlphaScreen JMJD2A-Tudor / H3K4me3 peptide binding; AID 504339; Potency, µM (titrated, usually from 114 µM), most hits filed as inhibitors; hit rate 4.4% among 390,000; further: nearly all actives have a fitted effect of over 50% in size
G9a inh: G9a (human) methyltransferase inhibition; G9a H3K9 monomethylation, AlphaScreen, 2 h; Potency, µM (top dose mostly 102 µM), actives largely listed as inhibitors; hit rate 8.8% among 350,000; AID 504332; further: nearly all actives have a fitted effect of over 75% in size
Target sequence (Q96KQ7 913-1193 limits assumed): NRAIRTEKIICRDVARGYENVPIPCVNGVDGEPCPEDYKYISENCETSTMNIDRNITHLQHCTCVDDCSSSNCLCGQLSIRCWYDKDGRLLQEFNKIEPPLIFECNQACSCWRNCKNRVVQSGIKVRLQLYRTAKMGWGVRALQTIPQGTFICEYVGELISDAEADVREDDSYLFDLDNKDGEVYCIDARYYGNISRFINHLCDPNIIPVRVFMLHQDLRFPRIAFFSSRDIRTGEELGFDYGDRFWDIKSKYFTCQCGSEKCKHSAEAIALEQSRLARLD
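Quantitative HTS format: methyltransferase activity on a biotin-tagged H3K9 peptide is measured by AlphaScreen, using a rabbit anti-monomethyl-H3K9 antibody with streptavidin donor and anti-IgG acceptor beads. Final levels are 20 nM enzyme, 500 nM peptide, 20 uM SAM; 2 h RT.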
HP1b chromo inh: blocks HP1-beta chromodomain binding to methylated histone tails. Potency, µM (doses to about 114 µM), most hits filed as inhibitors. AlphaScreen HP1-beta / biotin-H3K9me3 peptide binding. hit rate 0.56% among 390,000. P83916; further: nearly all actives have a fitted effect of over 70% in size
Target sequence (P83916 whole entry, looked up): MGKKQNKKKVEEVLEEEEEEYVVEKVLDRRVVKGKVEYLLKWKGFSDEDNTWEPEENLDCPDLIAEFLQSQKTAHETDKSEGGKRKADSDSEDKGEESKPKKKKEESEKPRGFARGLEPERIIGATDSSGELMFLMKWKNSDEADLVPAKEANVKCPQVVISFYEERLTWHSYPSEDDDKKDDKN
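Compound inhibition of the preformed complex between 50 nM HP1-beta and 50 nM biotinylated H3K9me3 peptide was read by AlphaScreen. Buffer was PBS pH 7.4 with 0.01% Tween-20. Incubations ran 30 min at room temperature, with 10 ug/mL donor/acceptor beads.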
Hits are given with their value; i = inactive; ? = inconclusive; nt = no result given; ! = repeats disagree; [ ] = remark or other dose. Only some compounds are listed: those with a hit (about 12% of all), similar ones and a draw of the others. The call rests on the fitted dose curve; in most records, active means well fitted curve in the direction sought with a large enough effect; inconclusive means small, poorly fitted or top-dose-only effect, or another doubt; inactive means no such curve, though single readings can be large; an effect the other way counts as inactive or inconclusive.

SMILES | Sfp inh | BAZ2B block | JMJD2A Tudor inh | G9a inh | HP1b chromo inh
CNc1ncnc2ccc(-c3cccc(OC)c3)cc12 | i | nt | nt | i[0.501 µM] | nt
COc1ccc(NC(=O)CN2CCN(c3nc(-c4cccc(OC)c4)cs3)CC2)cc1 | i | ? | ? | 10µM | i
C(=N\N1CCN(Cc2cccc3ccccc23)CC1)/c1ccco1 | i | ? | 56µM | 40µM | 45µM
O=C(/C=C/c1cccs1)NC(=S)NNC(=O)Cc1cccs1 | i | i | i | 4.47µM | i
CCOc1ccc(C(=O)Nc2ccc(S(=O)(=O)Nc3nc(C)cc(C)n3)cc2)cc1OC | nt | i | i | i | i
CCn1cc(C(=O)O)c(=O)c2cc(F)c(N3CCN(C(=S)NC(=O)c4ccc(Br)cc4)CC3)cc21 | i | 31.6µM | i[11.4 µM] | i | i
N#Cc1cc2c(nc1SCc1ccccc1)CCC2 | i | i | i | ? | i
CCNc1ccc(Br)cc(C(=O)/C=C/c2c(Cl)cccc2Cl)c1=O | 15.8µM | 25.1µM | 89.1µM | 3.98µM | ?
CCOC(=O)N/N=C1/C[C@@H](O)[C@@H](O)[C@@H]2[C@@H]3C(=O)N(CC)C(=O)[C@H]3CC[C@@H]12 | i | nt | nt | nt | nt
O=C(Nc1nc(-c2ccccc2)cs1)c1cccnc1 | i | i | i | i[12.7 µM] | i
O=C(CN1CCN(c2ccc(F)cc2)CC1)NCc1ccc(F)cc1 | i | i | i | i | i
CC(C)N(C(=O)CSc1nnc(NC(=O)c2cccs2)s1)C(C)C | i | i | i | i | i
Brc1cccc(OCCCN2CCCCCC2)c1 | i | 50.1µM | 22.4µM | 10µM | ?
CC(=O)OC[C@@H]1O[C@@H](O/N=C2/C[C@@H](O)[C@@H](O)[C@@H]3[C@@H]4C(=O)N(Cc5ccccc5)C(=O)[C@H]4CC[C@@H]23)[C@H](OC(C)=O)[C@H](OC(C)=O)[C@@H]1OC(C)=O | i | nt | nt | nt | nt
Cc1ccc(O)c(N=Cc2sc3ccccc3c2Cl)c1 | ? | ? | i | ? | i
Cc1ccc(S(=O)(=O)Nc2nc(C)c(C(=O)N/N=C/c3ccccc3)s2)cc1 | i | i | i | i | i
COc1ccc(/C=C/C(=O)c2ccc([N+](=O)[O-])o2)cc1OC | nt | i | i | i[12.7 µM] | i
CNC(=O)c1c(NC(=O)c2cc(=O)c3ccccc3o2)sc2c1CCC2 | nt | i | i | i | i
O=C(O)c1ccccc1N/N=C/C1=C(N2CCOCC2)C(=C\c2ccccc2)/CC1 | i | 50.1µM | ? | nt | ?
c1ccc(CSc2nc3ncncc3[nH]2)cc1 | i | i | i[11.4 µM] | i | i
COc1ccc2c(c1)c(=O)oc1cc(OCC(=O)NC3CCCCC3)ccc12 | i | 79µM | 40µM | 11µM | ?
O=S(=O)(c1ccccc1)c1nnn2c1nc(NC1CCCCCC1)c1sccc12 | nt | i | i | i | i
NC[C@H](Cc1ccccc1)NCCCCC1CCCCC1 | nt | i | i | i[0.501 µM] | i
Cc1cccc(NC(=O)CCS(=O)(=O)c2cc3c(cc2Cl)NC(=O)CO3)c1 | i | i | 16µM | i | i
NCCCCCCCCCCN | nt | nt | nt | i | nt
SMILES | Sfp inh | BAZ2B block | JMJD2A Tudor inh | G9a inh | HP1b chromo inh
COc1ccc(CCN2C(=O)CC(C(N)=O)SC2=Nc2ccccc2)cc1 (stereo not given) | i | ? | 79µM | ? | i
O=C1NC[C@H](c2ccccc2)OC(=O)[C@H](Cc2ccc(F)cc2)C/C=C\C[C@H]1CC(=O)N(CCO)Cc1ccccc1 | nt | nt | i | nt | i
COc1cc(OC)cc(-c2c(-c3cccs3)c3cc(-c4cnc(OC)nc4)ccc3n2C)c1 | nt | i | i | i[0.501 µM] | i
O=C(O)c1cccc(CN2C(=O)S/C(=C/c3cccc([N+](=O)[O-])c3)C2=O)c1 | 71µM | i | i[11.4 µM] | ? | i
COC(=O)/C(=N/Nc1cccc(C)c1)N1CCCc2ccccc21 | i | ? | i | ? | i
COc1ccccc1NC(=S)NC(=O)Cc1ccccc1 | nt | nt | i | nt | i
COc1ccc2c(c1)c1nc3ccccc3nc1n2Cc1ccc(OC(C)C)c(OC)c1 | 14.1µM | i | i | i | i
CCOCc1nnc(NC(=O)c2cc(Cl)ccc2OC)s1 | 35.5µM | i | i | 6.31µM | i
O=C(OCc1nc2scc(-c3ccccc3)c2c(=O)[nH]1)c1cccc([N+](=O)[O-])c1 | ? | i | ? | 40µM | ?
Cc1ccc2cc(CN(C(=O)c3ccco3)c3ccccc3)c(=O)[nH]c2c1 | 28µM | i | i | ? | i
CC1(C)CC(NC(=O)c2ccc(Cl)cc2)CC(C)(C)N1 | i | i | i | i | i
